The entries come from a sample that favours hits as a whole.
Cycloheximide cs – Cycloheximide Counterscreen for Small Molecule Inhibitors of Shiga Toxin; cell reporter, cycloheximide protein synthesis inhibition counterscreen; max response, %; 12% of 300,000 active; AID 2314, 2010; in the data active = max response mostly above about 13%, no sharp cut-off; inactive = mostly below about 14%; also: read at 38.3 µM for the half of the compounds with a filed dose
Marburg entry inh – qHTS for inhibitors of binding or entry into cells for Marburg Virus. Potency, µM (series often up to 37.8 µM), actives largely listed as inhibitors. AID 540276, 2011. Marburg virus pseudotyped entry inhibition, cell reporter. 1.8% of 300,000 active; calls by dose curve; tested in HEK293 cells
VACV Venus inh – qHTS for Stage-Specific Inhibitors of Vaccinia Orthopoxvirus: Venus Reporter Primary qHTS; Vaccinia virus Venus reporter expression, fluorescence; Potency, µM (series often up to 36.5 µM), actives largely listed as inhibitors; 0.46% of 330,000 active; AID 720580, 2013; calls by dose curve; tested in A549 cells; also: nearly all actives have a fitted effect of over 30% in size
Shiga toxin inh – A qHTS for Small Molecule Inhibitors of Shiga Toxin | inhibition, % at 38.7 µM | AID 2315, 2010 | Vero cells, Shiga toxin protein synthesis inhibition reporter | 9.2% of 290,000 active; in the data active = inhibition mostly above about 28%, no sharp cut-off; inactive = mostly below about 43%
VACV mCherry inh – qHTS for Stage-Specific Inhibitors of Vaccinia Orthopoxvirus: mCherry Reporter Primary qHTS; Vaccinia virus mCherry reporter infection, fluorescence; Potency, µM (titrated, usually from 36.5 µM), hits mostly inhibitors; 0.63% of 310,000 active; calls by dose curve; tested in A549 cells; also: nearly all actives have a fitted effect of over 35% in size
LASV entry inh – qHTS for Inhibitors of binding or entry into cells for Lassa Virus. Lassa virus pseudotype entry inhibition, cell reporter. Potency, µM (titrated, usually from 37.9 µM), hits mostly inhibitors. 1.2% of 300,000 active; calls by dose curve; tested in HEK293 cells; also: nearly all actives have a fitted effect of over 50% in size
Each line names hits and unclear results; the compound was inactive in the other large screens.

COc1ccc(OC)c(C2c3c(oc4ccc(C)cc4c3=O)C(=O)N2CCCN(C)C)c1 (centres undefined)	none (no result: Cycloheximide cs, Marburg entry inh, Shiga toxin inh)
CCOc1ccc(NC(=S)Nc2ccc(OC(F)(F)F)cc2)cc1	none
CCCCCCCn1c(=N)n(CC(O)c2ccco2)c2ccccc21 (centres undefined)	Marburg entry inh 2.8µM, VACV mCherry inh inconclusive, LASV entry inh inconclusive
Cc1ccc(S(=O)(=O)N2CCCC2C(=O)Nc2ccc(Br)cc2)cc1 (centres undefined)	none (no result: Cycloheximide cs, Shiga toxin inh)
COc1ccc(OC)c(/C=N/N(C)c2ccccc2)c1	Cycloheximide cs 36 (no result: VACV mCherry inh)
COc1cc(CN(C)CC(=O)c2[nH]c(C)c(C(C)=O)c2C)ccc1OC(F)F	Marburg entry inh inconclusive, VACV Venus inh inconclusive (no result: VACV mCherry inh)
Cc1ccc(NC(=O)COC(=O)Cc2csc(-c3cccc(F)c3)n2)cc1C	Marburg entry inh inconclusive
COc1ccccc1NC(=O)c1nc(SCc2ccc(F)cc2)ncc1Cl	none (no result: Cycloheximide cs, Shiga toxin inh)
COc1ccc(Cl)cc1NC(=O)CCS(=O)(=O)c1cccc2nonc12	none (no result: Cycloheximide cs, Shiga toxin inh)
O=C(NN=C1CCCCCCCCCCC1)c1ccncc1	none
c1ccc(-c2nnc(-c3ccco3)o2)cc1	Cycloheximide cs 43.0, Shiga toxin inh 114.6
c1ccc2[nH]c(SCc3cscn3)nc2c1	Cycloheximide cs 35, Marburg entry inh inconclusive, Shiga toxin inh 65, LASV entry inh inconclusive
Cc1ccc(/C=N/N2CCCCC2)o1	Cycloheximide cs 38.5, Marburg entry inh inconclusive, Shiga toxin inh 56.1
Cc1ccc2c(c1)N(C(=O)CCC(=O)NCc1cccc(Cl)c1)CC(C)O2 (centres undefined)	none (no result: Marburg entry inh, LASV entry inh)
Cc1cc(Cl)ccc1NC(=O)c1ccc2c(c1)OCO2	Cycloheximide cs 26, Marburg entry inh inconclusive, Shiga toxin inh 77, LASV entry inh inconclusive
Fc1ccc(Nc2ncnc3ccccc23)cc1	Cycloheximide cs 22.2, Marburg entry inh inconclusive (no result: Shiga toxin inh)
COc1cccc(NC(=O)COc2cc(O)c3c(c2)OC(C)(C)CC3=O)c1	Cycloheximide cs 24 (no result: Marburg entry inh, LASV entry inh)
CCCN(Cc1cccs1)C(=O)Nc1cc(C)ccc1OC	none (no result: Cycloheximide cs, Shiga toxin inh)
COC(=O)CCC(=O)c1oc2ccc(Br)cc2c1N	Cycloheximide cs 41, Marburg entry inh inconclusive, Shiga toxin inh active (no result: VACV Venus inh, VACV mCherry inh)
NC(=S)NN=C1C2CC3CC(C2)CC1C3	VACV Venus inh inconclusive, VACV mCherry inh inconclusive
COc1ccc(OC)c(/C=C/c2nc3ccccc3c(=O)n2-c2ccc(F)c(Cl)c2)c1	none (no result: Cycloheximide cs, Marburg entry inh, Shiga toxin inh)
CCc1ccc(/C=C2\SC(=S)N(CCCC(=O)N3CCN(C)CC3)C2=O)cc1	VACV Venus inh 28.2µM, VACV mCherry inh inconclusive (no result: Cycloheximide cs, Marburg entry inh, Shiga toxin inh, LASV entry inh)
O=C(CCCN1C(=O)c2cccc3cccc(c23)C1=O)N1CCN(c2ccccc2O)CC1	Marburg entry inh inconclusive, VACV mCherry inh inconclusive, LASV entry inh 7.9µM
O=C(c1ccc(S(=O)(=O)c2ccccc2)cc1)N1CCc2ccccc2C1	Marburg entry inh inconclusive
CN(C)CCN(C(=O)c1cccc(N2C(=O)CCC2=O)c1)c1nc2ccc(Br)cc2s1	Cycloheximide cs 13.0
CC(C)CNS(=O)(=O)c1cc2c3c(c1)CCC(=O)N3CCC2	none (no result: Marburg entry inh, VACV Venus inh, VACV mCherry inh, LASV entry inh)
CN(Cc1nc2ccccc2[nH]1)Cc1nc(CC2CC2)no1	Cycloheximide cs 16.2 (no result: Marburg entry inh, VACV Venus inh, VACV mCherry inh, LASV entry inh)
COC(=O)c1cc(NC(=O)c2cccc(C(F)(F)F)c2)c(=O)oc1C	none
COc1ccccc1N1CCN(/N=C/c2ccc(Cl)c([N+](=O)[O-])c2)CC1	Cycloheximide cs 55, Shiga toxin inh 43 (no result: Marburg entry inh, VACV Venus inh, VACV mCherry inh, LASV entry inh)
Cc1sc(NC(=O)/C=C/c2ccco2)c(C(=O)O)c1C	Cycloheximide cs 25, Marburg entry inh inconclusive, LASV entry inh inconclusive
COc1ccc(N2C(=O)CSC2c2ccccc2)cc1 (centres undefined)	none
CCN(CC)S(=O)(=O)c1ccc(/C=C/C(=O)Nc2ccc(F)c(F)c2F)cc1	Cycloheximide cs 36, Marburg entry inh inconclusive, Shiga toxin inh 38, LASV entry inh inconclusive
CCOc1ccc(CN(C)C(=O)c2cc3ccccc3o2)cc1OC	none
COc1ccc(CNC(=O)CCCc2ccccc2)cc1	none

Screens: PubChem BioAssay, National Center for Advancing Translational Sciences (NCATS)
